TRPML1 ag: human mucolipin-1 channel agonism; Q9GZU1; TRPML1-expressing cells, Ca2+ dye fluorescence, FDSS; activation, % (no concentration beside the values); 410,000 compounds, 0.12% hits; AID 624414
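Agonist activity was taken from a 110 s kinetic Ca2+ dye read on the FDSS after pinning compounds onto TRPML1-DL cells. The cells were seeded at 1,500/well with Tet inducer, incubated about 16 h, then dye-loaded at room temperature.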
BRCA1 expr up: activators of BRCA1 expression | AID 624202 | MCF7-BRCA1-FFLuc reporter, luminescence, 48 h; response scale: scaled: vehicle 0%, 10 µM genistein 100% | 380,000 compounds, 1.1% hits | Potency, µM (doses to about 46.1 µM), usual class: activators; active = well fitted activation curve with a large enough effect; inconclusive = small, poorly fitted or top-dose-only effect; inactive = no such curve, though single readings can be large or run the other way; note: nearly all actives have a fitted effect of over 80% in size
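48 h compound treatment of MCF7-BRCA1-FFLuc cells (phenol-red free MEM, 37 °C), then 15 min with luciferase substrate and luminescence imaging.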
IL-2 act: IL-2 activation; 360,000 compounds, 0.065% hits; AID 652025; IL-2 activation reporter assay, cell-based qHTS; stimulated with anti-CD3/CD4/CD28 beads; in transgenic mouse T cells; activation, % (series mostly up to about 46 µM)
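EGFP and DsRed fluorescence is measured by plate cytometry in unstimulated transgenic mouse T cells exposed to compound for 60 minutes, then stimulated 18 hours at 37 degrees C with anti-CD3/anti-CD4 beads plus anti-CD28.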
TRPML1 inh: inhibitors of human TRPML1 channel. TRPML1-inducible cells, Ca2+ dye fluorescence, FDSS; hits give low values; inhibition of EC80 agonist-evoked calcium signal. 390,000 compounds, 0.02% hits. activity change, negative = inhibition, % (test concentration not listed); in the data active = activity change below about -50%; inconclusive = between about -30% and that limit;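 note: stimulus is agonist 54-4 at its EC80 concentration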
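Tet-induced TRPML1-DL cells loaded with Ca8 no-wash calcium dye were read kinetically on FDSS. Compound addition was followed by EC80 agonist 54-4 (4 uM final); inhibition was read over 110 s.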
PTAP TSG101 blk: blocks PTAP/TSG101 interaction to inhibit HIV-1 budding; Potency, µM (doses to about 115 µM), hits mostly inhibitors; Q99816; Fluorescence polarization, FITC-PTAP peptide / Tsg101 binding; AID 493005; 340,000 tested, under 10 active; active = well fitted inhibition curve with a large enough effect in the main read-out, with a control signal flat, not every such curve was filed as active; inconclusive = small, poorly fitted or top-dose-only effect, or effect the other way, or a change in a side signal; inactive = no such curve, though single readings can be large or run the other way
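Fluorescence anisotropy tracks displacement of a FITC-tagged PTAP peptide (50 nM) from the Tsg101 binding domain (10 uM), following a 20 min room-temperature incubation at pH 7.5.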
PKM2 activator: increases activity of human pyruvate kinase M2; purified PKM2, Kinase-Glo ATP luminescence, activation; response scale: 0% is enzyme alone, no compound; Potency, µM (titrated, usually from 57.5 µM), most hits filed as activators; 260,000 compounds, 0.34% hits; active = well fitted activation curve with a large enough effect; inconclusive = small, poorly fitted or top-dose-only effect; inactive = no such curve, though single readings can be large or run the other way; note: nearly all actives have a fitted effect of over 55% in size
Target sequence (P14618 whole entry, looked up): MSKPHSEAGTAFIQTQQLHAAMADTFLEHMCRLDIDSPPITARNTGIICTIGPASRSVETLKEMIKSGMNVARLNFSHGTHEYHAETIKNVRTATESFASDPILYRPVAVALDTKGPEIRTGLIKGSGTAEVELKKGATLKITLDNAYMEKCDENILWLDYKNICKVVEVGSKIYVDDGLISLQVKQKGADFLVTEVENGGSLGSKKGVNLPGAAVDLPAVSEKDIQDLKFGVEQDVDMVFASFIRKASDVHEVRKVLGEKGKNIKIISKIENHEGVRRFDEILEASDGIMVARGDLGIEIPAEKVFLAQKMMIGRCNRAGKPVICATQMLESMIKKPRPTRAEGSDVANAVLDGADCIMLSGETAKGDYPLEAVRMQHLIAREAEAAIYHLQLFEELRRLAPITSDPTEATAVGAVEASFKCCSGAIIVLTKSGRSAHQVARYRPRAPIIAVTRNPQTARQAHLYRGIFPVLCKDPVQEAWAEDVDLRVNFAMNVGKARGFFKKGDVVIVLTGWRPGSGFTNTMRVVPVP
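Purified hPK-M2 (>95%) run at intermediate activity with 0.1 mM ADP and 0.5 mM PEP in 50 mM imidazole pH 7.2, KCl, MgCl2; 1 h room temperature. ATP formed read by Kinase-Glo luminescence; normalized to uninhibited and no-enzyme controls.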
A number is an active result; - = inactive; ? = inconclusive; . = no result given; ! = a repeat was not active; [ ] = remark or other dose. Compounds with a hit are over-represented: about 1.3% of the library has one in this group of screens. Cut-off read from the data, not from the text of the source, unless noted: active = activation above about 50%; inconclusive = mostly about 30% to 49%; inactive = weaker than that.

SMILES	TRPML1 ag	BRCA1 expr up	IL-2 act	TRPML1 inh	PTAP TSG101 blk	PKM2 activator
COc1ccc(Nc2nc3ccccc3n2C)cc1	-	5.6µM	-	-	-	-
Cn1c(C(c2cc3ccccc3n2C)c2cc3ccccc3n2C)cc2ccccc21	-	.	.	.	.	.
CCCC1OC2C[C@@H]3[C@H]4CCC5=CC(=O)C=C[C@]5(C)[C@H]4C(O)C[C@]3(C)[C@]2(C(=O)CO)O1 (stereo not given in full)	-	-	.	.	.	.
O=c1c2ccccc2nnn1-c1ccc(Br)cc1	-	4.5µM	-	-	-	-
COc1cccc(-c2csc(NNC(=O)c3cccs3)n2)c1	-	-	-	-	-	-
CC(=O)c1cc2c(=O)c3ccccc3oc2nc1C	-	10µM	-	-	-	.
Cc1ccc(S(=O)(=O)c2cc(O)ccc2O)cc1C	-	-	-	-	-	16µM
COc1cccc(C(=O)Nc2ccc3nc(SCCOc4ccccc4)sc3c2)c1	-	-	.	-	.	.
Cc1ccc(/C(N)=N/OC(=O)c2ccc(F)cc2)cc1	-	10µM	-	-	-	-
C[n+]1ccc(/C=C/c2c[nH]c3ccc(F)cc23)cc1	-	-	95	-	?	.
CN(C)c1ccc(/C=C/C(=O)c2ccc3c(c2)OCO3)cc1	84	-	-	-	?	.
CCOC(=O)c1cc(NC(=O)c2ccc(F)cc2)c(=O)n2c1oc1ccc(Cl)cc12	-	-	.	-	.	.
c1ccc(Cn2nnc3c(N4CCCC4)ncnc32)cc1	-	-	-	-	-	16µM
O=C1[C@H](Cc2ccccc2)NC/C=C\C[C@@H](c2ccco2)N1Cc1ccccc1	-	.	.	.	.	.
Cn1cc(-c2ccc(C(=O)Nc3cccc(Oc4ccccc4)c3)c3occc23)cn1	-	11µM	-	-	.	.
COC(=O)C1=C(C(=O)OC)[C@@H]2N(Cc3ccccc3)c3ccccc3[C@@]23C[C@@H](C(=O)OC)N(S(=O)(=O)c2ccc(OC)cc2)C3=N1	.	.	.	.	.	-[11.5 µM]
COc1ccc(C(=O)C[n+]2ccc(Cl)c3ccc(Cl)cc32)cc1	-	-	.	.	.	.
O=C1[C@H](Cc2ccccc2)NC/C=C\C[C@@H](c2ccc(Cl)cc2)N1Cc1ccccc1	-	.	.	.	.	.
Cc1ccc(CN(C)C(=O)C2CCCN2C(=O)c2cccs2)o1 (stereo not given)	-	-	-	-	-	14µM
Cc1ccccc1NC(=O)CSc1nc2nccnc2c(=O)n1CCc1c[nH]c2ccccc12	-	.	.	-	.	.
Cc1ccc(-c2nc3c(c(=O)[nH]c(=O)n3Cc3ccccc3)n2Cc2ccccc2)o1	-	-	-	-	-	18µM
COC(=O)c1cc(N=Nc2c(C)[nH]c3ccccc23)cc(C(=O)OC)c1	-	-	-	-	-	-
O=C(Nc1ccccc1Br)c1ccc(OC(=S)N2CCOCC2)cc1	-	7.9µM	-	-	-	-
COc1ccc(C)cc1NC(=O)COCc1cc(-c2ccc(F)cc2)on1	-	.	.	-	.	.
Cc1ccccc1C(=O)NNC(=O)c1ccoc1C	-	-	-	-	-	-
SMILES	TRPML1 ag	BRCA1 expr up	IL-2 act	TRPML1 inh	PTAP TSG101 blk	PKM2 activator
O=c1c2ccccc2oc2ccc(-c3ccoc3)cc12	-	.	.	.	.	.
COc1ccc2c(C=Nc3c(C)n(C)n(-c4ccccc4)c3=O)c(O)n(Cc3ccco3)c(=O)c2c1	-	-	65!	-	?	-
COc1ccc(-c2coc3cc(O[C@@H]4O[C@H](CO)[C@@H](O)[C@H](O)[C@H]4O)ccc3c2=O)cc1	-	2.82µM	-	-	-	.
CSCC[C@H](NC(=O)[C@@H]1Cc2ccccc2CN1)C(=O)Nc1ccc2c(c1)OCCO2	-	11µM	-	-	-	.
CNC(=S)N/N=C/c1ccc(C(C)C)cc1	-	5.01µM	-	-	-	.
CCOC(=O)CNC(=O)c1sc(NC(=O)c2cccc(F)c2)nc1C	-	8.9µM	-	-	-	-
O=[N+]([O-])c1ccc(CSc2nc3ccccc3[nH]2)cc1	-	3.98µM	-	-	-	-
CC(Sc1ccccc1F)C(=O)Nc1ccc2c(c1)OCCO2 (stereo not given)	-	11µM	-	-	-	.
COc1ccccc1N1C(=O)S/C(=C\c2ccc(C)s2)C1=O	-	-	88	-	-	-
COc1ccc(C(=O)/C=C(\C)Nc2ccc3c(c2)OCO3)cc1	-	?	-	-	-	-
CCNc1nc(NCC)nc(-n2cc(C(=O)c3cc(Cl)ccc3O)cn2)n1	-	-	.	.	.	.
Cc1cc(Sc2ccc(Cl)cc2)nc2ccccc12	-	.	.	-	.	.
CCOc1ccc(-c2nc(Cn3c(=O)cc(-c4ccccc4)c4c(C)nn(C)c43)c(C)o2)cc1OC	-	.	.	-	.	.
Cc1ccc(NC(=O)c2cc(C)on2)cc1	-	5.01µM	-	-	-	-
CCN(CC)C(=O)C1CCCN(c2ncnc3c2nc2n3CCCCC2)C1 (stereo not given)	-	.	.	-	.	.
O=C(NC(=S)Nc1cccc([N+](=O)[O-])c1)c1ccccc1	-	11µM	-	-	-	-
CN(C)c1ccc(N=Cc2ccnc3ccccc23)cc1	-	-	.	.	.	.
Cc1ccc(S(=O)(=O)N2CCCCC2)cc1NC(=O)Cn1cnnn1	-	-	-	-	-	14µM
COc1ccc(Nc2nc(-c3ccccc3)nc3ccccc23)c(OC)c1	-	-	-	-	-	-
CCN1/C(=C/C=C/c2sc3ccccc3[n+]2CC)Sc2ccccc21	-	-	-	-	-	.
COC(=O)c1ccc(NS(=O)(=O)c2c(C)nc3sccn3c2=O)cc1	-	.	.	-	.	.
O=C(NCc1ccco1)c1ccc2ccccc2c1	-	11µM	-	-	-	-
CCOC(=O)C1(C)CCN1C(=O)c1ccc(C(C)(C)C)cc1 (stereo not given)	-	-	-	.	.	.
COC(=O)c1ccccc1-c1c2ccc(=N)cc-2oc2cc(N)ccc12	99	-	-	-	-	.
N#C/C(=C\c1ccc(C#N)cc1)C(=O)c1ccccc1	-	-	-	-	-	22.4µM
SMILES	TRPML1 ag	BRCA1 expr up	IL-2 act	TRPML1 inh	PTAP TSG101 blk	PKM2 activator
COc1ccc2nc(/C=N/NC(=O)[C@@H]3CCCN3C(=O)OC(C)(C)C)ccc2c1	-	7.1µM	-	-	-	-
O=C(NCCSCc1ccc(Cl)cc1)C1CCN(S(=O)(=O)Cc2ccccc2)CC1	-	.	.	-	.	.
O=C(Cn1cnc2ccccc2c1=O)c1ccccc1	-	-	-	-	-	-
COc1ccc(OC)c(C(=O)CSc2ncc3c(n2)-c2ccccc2N(Cc2ccccc2C)S3(=O)=O)c1	-	.	.	-	.	.
COc1ccc(-c2ccc(C(=O)Nc3cccc(N(C)C)c3)c3occc23)c(C)c1	-	2.5µM	-	-	.	.
OC(C1=C/C(=C\c2ccncc2)c2ccccc21)c1ccncc1 (stereo not given)	-	.	.	.	.	.
O=C(NCc1ccco1)c1cc(-c2ccccc2)on1	-	?	-	-	-	-
